In PubChem BioAssay (NCATS):
Results filed as inconclusive are left out. For some assays here: Results with a measured potency or affinity are listed apart. Active and inactive are the calls of the source. Unless noted, how the calls were made is not given here.

Legend:
[1] = Ebola virus entry assay, green fluorescence channel
[2] = Ebola virus entry assay, blue channel fluorescence
[3] = Ebola virus entry assay, ratio channel
[4] = Ebola virus entry assay, green channel fluorescence
[5] = Ebola virus entry assay, reporter ratio channel; Channel type: primary
[6] = Ebola virus entry assay, blue channel (ratio component)
[7] = qHTS assay for measurement of the activity of small molecule inhibitors on Zika virus induced Caspase-3 activity in human iPSC derived neural progenitor cells (hNPCs) (AID 1224857; active means well fitted inhibition curve with a large enough effect; further: nearly all actives have a fitted effect of over 65% in size; further: potency means the concentration at half of the fitted maximal effect); conditions: hNPCs ZIKV-induced caspase-3/7, Caspase-Glo luminescence, 6 h; series mostly up to 45.7 µM
Procedure, shortened: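 After overnight (16–20 h) culture at 350 cells/well, hNPCs get compound, then ZIKV 2 FFU/cell one hour later. Six hours on, Caspase-Glo 3/7 is added and luminescence measured.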

[8] = qHTS assay for measurement of the activity of small molecule inhibitors on Zika virus induced Caspase-3 activity in human astrocytoma cells (AID 1224859; active means well fitted inhibition curve with a large enough effect;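 further: plate controls were ZIKV-infected untreated cells for no effect and uninfected cells for full effect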); conditions: SNB-19 ZIKV-induced caspase-3/7, luminescence, 6 h; series mostly up to 45.7 µM
Procedure, shortened: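 Inhibition of Zika-induced caspase-3/7 activity: SNB-19 cells, 1 h compound pretreatment, ZIKV 2 FFU/cell for 6 h at 37 C, Caspase-Glo luminescence read-out.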

[9] = qHTS profiling of the MIPE4 collection as inhibitors of Plasmodium falciparum (3D7) proliferation (AID 743344);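 further: scaled between DMSO vehicle wells and 0.29 µM artemisinin as full inhibition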; conditions: P. falciparum 3D7 in erythrocytes, SYBR Green DNA fluorescence, 72 h; at 28.5 µM (top of the series)
Procedure, shortened: (§1)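 Parasite DNA was quantified by SYBR Green I fluorescence (ex 485, em 535 nm) after overnight lysis in saponin/Triton buffer at room temperature. Cultures at 0.3% parasitemia and 2.5% hematocrit were first exposed to compound for 72 h at 37 C; signals were normalised to artemisinin (0.29 uM) and vehicle wells.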

[10] = qHTS profiling of the MIPE4 collection as inhibitors of Plasmodium falciparum (DD2) proliferation (AID 743345); conditions: P. falciparum Dd2 in erythrocytes, SYBR Green DNA, 72 h; at 28.5 µM (top of the series)
Procedure, shortened: as §1

[11] = qHTS profiling of the MIPE4 collection as inhibitors of Plasmodium falciparum (DD2) proliferation (Rep 2) (AID 743346); conditions: P. falciparum Dd2 in erythrocytes, SYBR Green DNA, 72 h; at 28.5 µM (top of the series)
Procedure, shortened: as §1

[12] = qHTS profiling of the MIPE4 collection as inhibitors of Plasmodium falciparum (HB3) proliferation (AID 743347);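 further: plate controls were DMSO vehicle wells for no effect and artemisinin wells for full effect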; conditions: P. falciparum HB3 in erythrocytes, SYBR Green DNA, 72 h; at 28.5 µM (top of the series)
Procedure, shortened: as §1
Wherever efficacy is given: 0% is about no effect.

C[C@]12CC[C@H]3[C@@H](CCC4=CC(=O)CC[C@@]43C)[C@@H]1CC[C@@H]2C(=O)O
inactive: efficacy [1] -23.5% | outcome [2] | outcome [3] | outcome [4] | outcome [5] | outcome [6] | Potency [7] | outcome [8]

NCc1cccnc1
inactive: efficacy [1] -20.3% | outcome [2] | outcome [3] | outcome [4] | outcome [5] | outcome [6] | Potency [7] | outcome [8]

CC(C)[N+](C)(CCC(C(N)=O)(c1ccccc1)c1ccccc1)C(C)C
active: Potency [7] 31.6 µM
inactive: efficacy [1] 13.5% | outcome [2] | outcome [3] | outcome [4] | outcome [5] | outcome [6] | outcome [8]

Cc1cccc(Cc2cnc[nH]2)c1C
inactive: efficacy [1] -25% | outcome [2] | outcome [3] | outcome [4] | outcome [5] | outcome [6] | Potency [7] | outcome [8]

COc1ccc(CN2CCNCC2)c(OC)c1OC
inactive: efficacy [1] 47.4% | outcome [2] | outcome [3] | outcome [4] | outcome [5] | outcome [6] | Potency [7] | outcome [8]

CN1C[C@@H](NS(=O)(=O)N(C)C)C[C@@H]2c3cccc4c3c(cn4C)C[C@H]21
inactive: efficacy [1] 31.9% | outcome [2] | outcome [3] | outcome [4] | outcome [6] | outcome [8]
active: AC50 [5] 39.8 µM

N#Cc1nn(-c2c(Cl)cc(C(F)(F)F)cc2Cl)c(N)c1S(=O)C(F)(F)F (stereo not drawn)
inactive: efficacy [1] 9.5% | outcome [2] | outcome [3] | outcome [4] | outcome [5] | outcome [6] | Potency [7] | outcome [8]

Oc1c(Br)cc(Br)cc1Br
inactive: efficacy [1] -9.36% | outcome [2] | outcome [3] | outcome [4] | outcome [5] | outcome [6] | Potency [7] | outcome [8]

CN(C)C(=O)Oc1cc(OC(=O)N(C)C)cc(C(O)CNC(C)(C)C)c1 (stereo not drawn)
inactive: efficacy [1] 18.9% | outcome [2] | outcome [3] | outcome [4] | outcome [5] | outcome [6] | outcome [8]

c1cc2c(c(N3CCNCC3)c1)OCCO2
inactive: efficacy [1] 11.5% | outcome [2] | outcome [3] | outcome [4] | outcome [5] | outcome [6] | outcome [8]

CN(C)CCc1c[nH]c2ccc(O)cc12
inactive: efficacy [1] -13.8% | outcome [2] | outcome [3] | outcome [4] | outcome [5] | outcome [6] | Potency [7] | outcome [8]

O=C(CCl)c1ccc(Cl)cc1Cl
inactive: efficacy [1] -14.1% | outcome [2] | outcome [3] | outcome [4] | outcome [5] | outcome [6] | Potency [7] | outcome [8]

CCOC(=O)C(c1c(O)c2ccccc2oc1=O)c1c(O)c2ccccc2oc1=O
inactive: efficacy [1] 18.5% | outcome [2] | outcome [3] | outcome [4] | outcome [5] | outcome [6] | Potency [7] | outcome [8]

CC(Cc1ccc2c(c1)OCO2)NO (stereo not drawn)
inactive: efficacy [1] -23.6% | outcome [2] | outcome [3] | outcome [4] | outcome [5] | outcome [6] | Potency [7] | outcome [8]

CNC(=O)Oc1cccc2ccccc12
inactive: efficacy [1] 18.8% | outcome [2] | outcome [3] | outcome [4] | outcome [5] | outcome [6] | Potency [7] | outcome [8]

ClCc1cccc(Cl)c1
inactive: efficacy [1] -21.7% | outcome [2] | outcome [3] | outcome [4] | outcome [5] | outcome [6] | Potency [7] | outcome [8]

CCO[C@H]1O[C@@H]2OC3(C)CC[C@H]4[C@H](C)CC[C@@H]([C@H]1C)[C@@]24OO3
inactive: efficacy [1] 19.2% | outcome [2] | outcome [3] | outcome [4] | outcome [5] | outcome [6] | outcome [8]

CCC1(c2ccccc2)CCC(=O)NC1=O (stereo not drawn)
inactive: efficacy [1] 11% | outcome [2] | outcome [3] | outcome [4] | outcome [5] | outcome [6] | outcome [8]

C[C@]12CC[C@H]3[C@@H](CC=C4C[C@@H](O)CC[C@@]43C)[C@@H]1CC[C@@H]2O
inactive: efficacy [1] -35.9% | outcome [2] | outcome [3] | outcome [4] | outcome [5] | outcome [6] | outcome [8]

CC1Sc2c(C(=O)O)c(=O)c3cc(F)c(N4CCNCC4)cc3n21 (stereo not drawn)
inactive: efficacy [1] 10.3% | outcome [2] | outcome [3] | outcome [4] | outcome [5] | outcome [6] | outcome [8]

CC1=C2[C@H]3OC(=O)[C@@H](C)[C@@H]3CC[C@@]2(C)C=CC1=O
inactive: efficacy [1] 18.3% | outcome [2] | outcome [3] | outcome [4] | outcome [5] | outcome [6] | outcome [8]

COc1ccc2c(C(=O)c3ccc(Cl)cc3)c(C)n(CC(=O)O)c2c1
inactive: efficacy [1] 38% | outcome [2] | outcome [3] | outcome [4] | outcome [5] | outcome [6] | outcome [8]

Sc1ccccc1Cl
inactive: efficacy [1] 41.3% | outcome [2] | outcome [3] | outcome [4] | outcome [5] | Potency [7] | outcome [8]

CCc1cc(OC)c(C[C@H](C)N)cc1OC
active: AC50 [2] 22.4 µM | AC50 [3] 25.1 µM | AC50 [5] 25.1 µM
inactive: efficacy [1] 38.5% | outcome [4] | Potency [7] | outcome [8]

CN1CCc2cc(Cl)c(O)cc2[C@H]2c3ccccc3CC[C@@H]21
inactive: efficacy [1] 24% | outcome [4] | Potency [7] | outcome [8]
active: AC50 [2] 25.1 µM | AC50 [3] 17.8 µM | AC50 [5] 17.8 µM

C[C@H]1CNCCc2ccc(Cl)cc21
active: AC50 [2] 20 µM | AC50 [5] 39.8 µM
inactive: efficacy [1] 45.2% | outcome [3] | outcome [4] | Potency [7] | outcome [8]

CC[C@]1(O)CC[C@H]2[C@@H]3CCC4=CCCC[C@@H]4[C@H]3CC[C@@]21C
inactive: efficacy [1] 22.6% | outcome [4] | Potency [7] | outcome [8]
active: AC50 [2] 17.8 µM | AC50 [3] 15.8 µM | AC50 [5] 15.8 µM

N/C(=N\N=C\c1ccc(Cl)cc1)N/N=C/c1ccc(Cl)cc1
active: AC50 [2] 39.8 µM | AC50 [5] 39.8 µM
inactive: efficacy [1] -188% | outcome [3]

CN1C(=O)CN=C(c2ccccc2)c2cc(Cl)ccc21
active: AC50 [2] 25.1 µM | AC50 [5] 35.5 µM
inactive: efficacy [1] -37.3% | outcome [3] | outcome [4] | Potency [7] | outcome [8]

CC(C)=CCN1CC[C@@]2(C)c3cc(O)ccc3C[C@@H]1[C@@H]2C
active: AC50 [2] 31.6 µM | AC50 [3] 31.6 µM | AC50 [5] 31.6 µM
inactive: efficacy [1] 36% | outcome [4] | Potency [7] | outcome [8]

O=c1c(-c2ccccc2)c1-c1ccccc1
inactive: efficacy [1] 22%
active: AC50 [2] 39.8 µM | AC50 [3] 39.8 µM | AC50 [5] 39.8 µM

CCS(=O)(=O)C(C)(C)S(=O)(=O)CC
inactive: efficacy [1] -10.5% | outcome [2] | outcome [3] | outcome [4] | outcome [5] | outcome [8]

COc1ccc(OC)c(CC(C)N)c1 (stereo not drawn)
active: AC50 [2] 31.6 µM | AC50 [5] 31.6 µM
inactive: efficacy [1] 40.3% | outcome [3] | outcome [4] | Potency [7] | outcome [8]

CN(C)CCc1c[nH]c2ccccc12
active: AC50 [2] 35.5 µM
inactive: efficacy [1] -12.4% | outcome [3] | outcome [4] | outcome [5] | Potency [7] | outcome [8]

CN(C)CCc1c[nH]c2cccc(O)c12
inactive: efficacy [1] -23.9% | outcome [3] | outcome [4] | Potency [7] | outcome [8]
active: AC50 [2] 35.5 µM | AC50 [5] 39.8 µM

COc1cc(CC(C)N)cc2c1OCO2 (stereo not drawn)
active: AC50 [2] 35.5 µM | AC50 [5] 35.5 µM
inactive: efficacy [1] 23.1% | outcome [3] | outcome [4] | outcome [8]

C[C@]12CC[C@H]3[C@@H](CCC4=CC(=O)CC[C@@H]43)[C@@H]1CC[C@@H]2O
inactive: efficacy [1] -8.66% | outcome [2] | outcome [3] | outcome [4] | outcome [5] | Potency [7] | outcome [8]

Nc1ccc(Cl)cc1C(=O)c1ccccc1F
active: AC50 [2] 31.6 µM | AC50 [5] 31.6 µM
inactive: efficacy [1] -39% | outcome [3] | outcome [4] | outcome [8]

CCN1CCCC1CNC(=O)C(O)(c1ccccc1)c1ccccc1 (stereo not drawn)
active: AC50 [2] 15.8 µM | AC50 [3] 20 µM | AC50 [5] 20 µM
inactive: efficacy [1] 28.7% | outcome [4] | Potency [7] | outcome [8]

CCCC(C)C1(CC)C(=O)N=C(S)NC1=O (stereo not drawn)
inactive: efficacy [1] 15.1% | outcome [2] | outcome [3] | outcome [4] | outcome [5] | outcome [8]

NC(N)=NC(=O)c1nc(Cl)c(N)nc1N
87.1%: growth, % of control [12]
111%: parasite growth, % of control (lower = inhibition) [11]
116%: parasite growth, % of DMSO control [9]
94%: parasite growth remaining, % of DMSO control (lower = more inhibition) [10]
inactive: efficacy [1] -17.5% | outcome [2] | outcome [3] | outcome [4] | outcome [5] | outcome [6]
